Bioassay records from PubChem BioAssay.
Most compounds without a hit are left out; they make up all but 1.1% or so of the library.
S1P3 antag: S1P3 (human) receptor antagonism; Q99500; CHO S1P3 NFAT-BLA reporter, FRET fluorescence, antagonist mode; inhibition, % at 4.98 µM; 0.27% of 170,000 active;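 active means inhibition above the plate cutoff, the mean inhibition of test wells on that plate plus 3 SD, cut at about 28% in these data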;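 further: cells challenged with S1P at its EC80 of 0.8 µM; blue over green emission ratio from cleaved BLA substrate after 4 h stimulation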
Target sequence (Q99500 whole entry, looked up): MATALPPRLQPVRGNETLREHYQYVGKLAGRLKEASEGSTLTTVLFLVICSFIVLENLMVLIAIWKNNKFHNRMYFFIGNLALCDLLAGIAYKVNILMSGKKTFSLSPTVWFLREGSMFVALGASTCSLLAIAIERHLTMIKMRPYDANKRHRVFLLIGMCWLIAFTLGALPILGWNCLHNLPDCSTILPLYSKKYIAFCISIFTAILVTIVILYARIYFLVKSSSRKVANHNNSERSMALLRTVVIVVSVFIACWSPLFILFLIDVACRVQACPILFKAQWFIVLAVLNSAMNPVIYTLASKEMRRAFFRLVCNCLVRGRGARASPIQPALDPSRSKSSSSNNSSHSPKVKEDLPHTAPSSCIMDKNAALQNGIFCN
DTT redox prof: compounds producing H2O2 with reducing agent – biochemical, NIH compound library profiling, artefact control for MLSCN library redox annotation, primary screen; DTT-dependent redox cycling H2O2, phenol red/HRP absorbance; 100% = 100 µM peroxide control, 0% = buffer; activation, % at 10 µM; 0.03% of 200,000 active; AID 878;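 active means activation of at least 50% relative to the plate's high and low controls in the primary single-dose screen; inactive means activation below 50%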;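 further: compound incubated with DTT at 0.8 mM final as the reducing agent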
S1P4 antagonist: blocks the human S1P4 receptor. O95977. inhibition, % at 4.98 µM. 0.26% of 220,000 active. S1P4-expressing cells, antagonist mode, reporter read-out; in the data active means inhibition above about 29%
p97 inhibitor: human p97 ATPase inhibition; recombinant p97 ATPase, Kinase-Glo ATP luminescence, 3 h; inhibition, % at 8 µM; 0.42% of 220,000 active; AID 1481; in the data active means inhibition above about 15%
S1P4 ag: agonists of human S1P4 receptor. O95977. S1P4-expressing cell line, agonist reporter assay. activation, % at 4.98 µM. 0.35% of 220,000 active. AID 1509; in the data active means activation above about 11%
UBC9 SUMO inh: SUMOylation inhibition; P63279; HTRF SUMOylation assay, SAE1/SAE2 + UBC9, in vitro; 0.36% of 290,000 active; AID 2006; inhibition, % at 35 µM; in the data active means inhibition above about 50%, passing the limit was not always enough
Target sequence (P63279 whole entry, looked up): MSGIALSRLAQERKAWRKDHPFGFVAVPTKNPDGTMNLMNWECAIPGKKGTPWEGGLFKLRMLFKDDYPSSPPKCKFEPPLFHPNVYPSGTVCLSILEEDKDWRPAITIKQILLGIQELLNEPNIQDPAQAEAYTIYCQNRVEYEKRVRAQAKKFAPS
S1P4 agonist cf: human S1P4 agonism, confirmation; S1P4 agonist cell-based reporter assay; shares compounds with S1P4 ag; AID 1523; activation, % at 4.98 µM; 7% of 740 active; in the data active means activation above about 12%
S1P1 ag: human S1P1 agonism as S1P4 agonist counter-screen; shares compounds with S1P4 ag; S1P1 agonist cell-based assay, activation; activation, % at 4.98 µM; 4% of 740 active; in the data active means activation above about 21%
Large screens that a line does not name were inactive (follow-up assays come after a bar, where shown).

CCCN(CCC)C(=O)CSc1nc2n[nH]c(C)c2c(=N)n1-c1ccc(OCC)cc1	none
Cc1cc(C(=O)N/N=C/c2cc([N+](=O)[O-])ccc2O)c2ccccc2n1	S1P4 ag 22 | S1P4 agonist cf inactive | S1P1 ag inactive
COc1ccc(N2CCN(C(=O)c3c(-c4c(F)cccc4Cl)noc3C)CC2)cc1	none (no result: S1P3 antag, DTT redox prof, S1P4 antagonist, p97 inhibitor, S1P4 ag)
Cc1ccc(Nc2c(-c3ccc(C)o3)nc3ncccn23)cc1	S1P4 ag 11 (no result: DTT redox prof) | S1P4 agonist cf inactive | S1P1 ag inactive
CCOC(=O)N1CCN(C2CCCN(C(=O)c3cccc(Cl)c3)C2)CC1 (configuration not stated)	none (no result: S1P3 antag, DTT redox prof, S1P4 antagonist, p97 inhibitor, S1P4 ag)
CC(=O)Nc1ccccc1C(=O)C(=O)O	S1P4 ag 13 (no result: S1P3 antag) | S1P4 agonist cf inactive | S1P1 ag inactive
Cc1[nH]nc(SCC(=O)NC2CCCCC2)c1[N+](=O)[O-]	none
COc1ccccc1NC(=O)c1ccccc1Nc1ccccc1	none (no result: S1P3 antag, DTT redox prof, S1P4 antagonist, p97 inhibitor, S1P4 ag)
CCCOc1ccc(/C=N/Nc2ccc(C(=O)O)cc2)c(OCCC)c1	S1P4 ag 12 | S1P4 agonist cf inactive | S1P1 ag inactive
OC1(c2cccnc2)CCN(Cc2nnnn2Cc2ccccc2)CC1	S1P4 ag 53 | S1P4 agonist cf inactive | S1P1 ag inactive
N#CC(Cc1ccccc1OC(F)F)c1nc2ccccc2[nH]1 (configuration not stated)	none
O=C(CN1CCN(Cc2ccccc2)CC1)Nc1ccc(Cl)cn1	none
CCOc1ccc(N(CC(=O)N2CCCCCC2)S(=O)(=O)c2ccc(F)cc2)cc1	none (no result: S1P3 antag, DTT redox prof, S1P4 antagonist, p97 inhibitor, S1P4 ag)
O=C(O)c1ccc(Br)cn1	S1P4 ag 27 | S1P4 agonist cf inactive | S1P1 ag inactive
COCCNC(=O)/C(C#N)=c1\s/c(=C\c2ccccc2OC(F)F)c(=O)n1Cc1ccccc1	S1P4 ag 12 | S1P4 agonist cf inactive | S1P1 ag inactive
O=C(c1cc2ccccc2o1)N1CCN(S(=O)(=O)/C=C/c2ccccc2)CC1	none
COc1cc(NC(=O)c2cccs2)c(OC)cc1NC(=O)CCC(=O)Nc1ccc2ncccc2c1	none
Cc1c(OCC(=O)NCCN2CCOCC2)ccc2c(-c3ccccc3)cc(=O)oc12	none (no result: S1P3 antag, DTT redox prof, S1P4 antagonist, p97 inhibitor, S1P4 ag)
O=C(Cc1ccccc1[N+](=O)[O-])N1CCN(c2ccc(F)cc2)CC1	S1P4 ag 74 | S1P4 agonist cf inactive | S1P1 ag inactive
COc1ccc2nc(NC3=NC(C(=O)Nc4ccc(C)cc4)CC(=O)N3)nc(C)c2c1 (configuration not stated)	S1P4 ag 38 | S1P4 agonist cf inactive | S1P1 ag inactive
CCN(CC)S(=O)(=O)c1cc(Cl)ccc1OC	none
Cc1ccc(CCC(=O)Nc2ccccc2F)s1	S1P4 ag 185 | S1P4 agonist cf inactive | S1P1 ag inactive
O=S(=O)(c1ccc(N2CCC(c3ccc(Cl)cc3)=N2)cc1)N(CCO)CCO	S1P4 ag 21 (no result: S1P3 antag) | S1P4 agonist cf 21 | S1P1 ag 69
Cc1ccc(CN2CCN(Cc3cn[nH]c3-c3cccc(F)c3)CC2CCO)o1 (configuration not stated)	S1P4 ag 15 | S1P4 agonist cf inactive | S1P1 ag inactive
O=C(COC(=O)c1cccc2c1C(=O)c1ccccc1C2=O)NC1CCCCC1	none
O=C(COC(=O)c1c2c(nc3ccccc13)CCN(Cc1ccccc1)C2)Nc1c(F)cccc1F	S1P4 ag 58 | S1P4 agonist cf inactive | S1P1 ag inactive
CC(C)(C)C(=O)N1CCN(c2ccc(NC(=O)c3ccc([N+](=O)[O-])o3)cc2)CC1	none (no result: S1P3 antag, DTT redox prof, S1P4 antagonist, p97 inhibitor, S1P4 ag)
COC(=O)c1ccc2c(c1)C(=O)/C(=C/c1ccc(C)cc1)O2	S1P4 ag 13 | S1P4 agonist cf inactive | S1P1 ag inactive
CC(/C=N/N1CCN(c2ccccn2)CC1)=C\c1ccccc1	S1P4 ag 11 | S1P4 agonist cf inactive | S1P1 ag inactive
COc1ccc(S(=O)(=O)N2CCN(C(=O)N3CCOCC3)C2C)cc1 (configuration not stated)	none (no result: S1P3 antag, DTT redox prof, S1P4 antagonist, p97 inhibitor, S1P4 ag)
O=C(CN1C(=O)NC2(CCSC2)C1=O)N1CCN(c2ccc(F)cc2)CC1 (configuration not stated)	S1P4 ag 18 (no result: S1P3 antag) | S1P4 agonist cf inactive | S1P1 ag inactive
CCC(C)c1ccc(NC(=O)NCCN2CCCCC2)cc1 (configuration not stated)	none (no result: S1P3 antag, DTT redox prof, S1P4 antagonist, p97 inhibitor, S1P4 ag)
CC(C)CC(=O)NC(=S)Nc1ccccc1C(=O)Nc1ccccc1	none (no result: S1P3 antag)
COc1cc(/C=N/NC(=O)c2cc[n+]([O-])cc2)ccc1O	none (no result: S1P3 antag, DTT redox prof, S1P4 antagonist, p97 inhibitor, S1P4 ag)
O=S(=O)(NC1CCCCC1NS(=O)(=O)c1ccc(F)cc1)c1ccc(F)cc1 (configuration not stated)	S1P4 ag 15 | S1P4 agonist cf inactive | S1P1 ag inactive
CN(C)CCCNS(=O)(=O)c1ccc(N2CCC(c3ccc(Cl)cc3)=N2)cc1	S1P4 ag 96, UBC9 SUMO inh 65 (no result: S1P3 antag) | S1P4 agonist cf 59 | S1P1 ag 153
CCOc1cc(C(N)=O)cc(Cl)c1OCc1ccccc1	S1P4 ag 24 | S1P4 agonist cf inactive | S1P1 ag inactive
CCc1nnc(NC=C2C(=O)OC(C)(C)OC2=O)s1	S1P4 ag 18 | S1P4 agonist cf inactive | S1P1 ag inactive
CCOc1ccc(C(CC(=O)O)NC(=O)COc2ccccc2)cc1OC (configuration not stated)	S1P4 ag 44 | S1P4 agonist cf inactive | S1P1 ag inactive
COC(=O)COc1ccc(S(=O)(=O)N2CCN(c3ccccc3)CC2)cc1	none
O=C(CSc1nc2ccccc2n1CCc1ccccc1)N1CCOCC1	none
O=C(CSc1nc(O)c(C2CCCCC2)c(=O)[nH]1)Nc1ccccc1Cl	none (no result: S1P3 antag, DTT redox prof, S1P4 antagonist, p97 inhibitor, S1P4 ag)
O=C(Cc1ncc(C(F)(F)F)cc1Cl)NCCc1ccccn1	S1P4 ag 13 | S1P4 agonist cf inactive | S1P1 ag inactive
CCC(=O)NC1=C(NC(C)c2ccccc2)C(=O)c2ccccc2C1=O (configuration not stated)	none (no result: S1P3 antag)
Cc1ccc(N=Cc2nc(-c3ccc(C)cc3)oc2O)cc1	S1P4 ag 15 | S1P4 agonist cf inactive | S1P1 ag inactive
CCCCC(=O)NCCc1ccc(OC)cc1	S1P4 ag 26 (no result: S1P3 antag) | S1P4 agonist cf inactive | S1P1 ag inactive
COc1ccc(C(=O)CSc2nnc(CNC(=O)c3ccccc3F)n2C)cc1OC	none (no result: S1P3 antag, DTT redox prof, S1P4 antagonist, p97 inhibitor, S1P4 ag)
CNC(=O)Nc1ccc2snnc2c1	none (no result: S1P3 antag)
Cc1cc(=O)oc2cc(OC(=O)c3ccco3)ccc12	none
Cc1oc2cc(OC(=O)c3ccco3)ccc2c(=O)c1-c1nc2ccccc2n1C	S1P4 ag 12 | S1P4 agonist cf inactive | S1P1 ag inactive
CC(=O)N1CCOc2ccc(S(=O)(=O)N3CCC(C(=O)NCc4ccc(C)cc4)CC3)cc21	none (no result: S1P3 antag, DTT redox prof, S1P4 antagonist, p97 inhibitor, S1P4 ag)
Cc1ccc2nc3c(cc(C#N)c(=O)n3-c3nccs3)c(=O)n2c1	S1P4 ag 31 | S1P4 agonist cf 15 | S1P1 ag 24
C/C(=N/NC(N)=S)c1cc2ccc(O)cc2oc1=O	S1P4 ag 39 (no result: DTT redox prof) | S1P4 agonist cf 18 | S1P1 ag inactive
O=C(O)c1ccc(CN(c2ccccc2)S(=O)(=O)c2ccccc2)cc1	none (no result: S1P3 antag, DTT redox prof, S1P4 antagonist, p97 inhibitor, S1P4 ag)
O=C(NCCCN1CCOCC1)C1Cc2c(ccc3ccccc23)O1 (configuration not stated)	none
CN(C)/C=N/c1nc2nccc(-c3cccs3)n2n1	UBC9 SUMO inh inconclusive
